An excerpt weighted towards active compounds, which were near 19% of everything screened.
TDP1 cell noCPT: qHTS for Inhibitors of human tyrosyl-DNA phosphodiesterase 1 (TDP1): qHTS in cells in absence of CPT; 15% of 420,000 active; AID 686978, 2013; Potency, µM (highest dose often 46.2 µM), for inactives: at the highest dose activity change, negative = growth inhibition, actives largely listed as inhibitors; DT40 Tdp1-/- hTDP1 cells, no CPT, ATP luminescence, 48 h; note: potency is the fitted concentration of half-maximal effect; nearly all actives have a fitted effect of over 55% in size
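Readout: luminescence from CellTiter-Glo after 30 min in the dark at RT. Cells: DT40 Tdp1-/- with stable hTDP1, 400/well. Exposure: compounds alone, ≥48 hr, 37 °C.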
IL1B secr inh: qHTS for Inhibitors of Inflammasome Signaling: IL-1-beta AlphaLISA Primary Screen. THP-1 LPS/ATP IL-1B secretion, AlphaLISA, 16 h; hits give low values. activity change, % at 57.5 µM. 4.7% of 360,000 active; in the data active = activity change below about -50%; inconclusive = mostly about -30% to -49%
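Secreted IL-1B measured by AlphaLISA bead assay after 16 h compound exposure of THP-1 cells; compounds (final up to 57.5 uM) added 1 h before LPS (250 ng/mL) and ATP (1.25 mM) stimulation; lower signal means less secretion.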
TDP1 cell CPT: qHTS for Inhibitors of human tyrosyl-DNA phosphodiesterase 1 (TDP1): qHTS in cells in presence of CPT | chicken DT40 Tdp1-/-;hTDP1 cells + 20 nM CPT, ATP luminescence, 48 h | 12% of 420,000 active | Potency, µM (series often up to 46.2 µM), for inactives: at the top dose activity change, negative = growth inhibition, hits mostly inhibitors; note: potency is the fitted concentration of half-maximal effect; nearly all actives have a fitted effect of over 55% in size
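Cell growth measured by CellTiter-Glo luminescence after a minimum 48 h, 37 C compound exposure with 20 nM CPT in Tdp1-knockout DT40 cells stably expressing hTDP1, seeded 400/well; qHTS titration format.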
HT1080-NT tox: qHTS for induction of synthetic lethality in tumor cells producing 2HG: qHTS for the HT-1080-NT fibrosarcoma cell line; HT-1080-NT fibrosarcoma viability, CellTiter-Glo ATP luminescence, 48 h; Potency, µM (doses to about 46.1 µM), for the others: top-dose activity, negative = less viability, most hits filed as cytotoxic; 1.6% of 360,000 active; AID 686970, 2013;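 note: NT is the 2HG producing partner of a matched IDH1 knockdown line; potency is the fitted concentration of half-maximal effect; 0% = DMSO-treated cells and -100% = media-only wells without cells; nearly all actives have a fitted effect of over 55% in size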
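Fibrosarcoma NT cells, 750 per well in 5% FBS RPMI, were exposed to compound for 48 hours. Viability: CellTiter-Glo luminescence.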
HT1080 IDH1KD tx: qHTS for induction of synthetic lethality in tumor cells producing 2HG: qHTS for the HT-1080-IDH1KD cell line; HT-1080 IDH1 knockdown viability, ATP luminescence, 48 h; Potency, µM (titrated, usually from 46.1 µM), without a hit: top-dose activity, negative = toxicity, usual class: cytotoxic; 2% of 360,000 active; AID 686971, 2013;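 note: potency is the fitted concentration of half-maximal effect; 0% = DMSO wells and -100% = cell-free medium wells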
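Viability of IDH1-knockdown HT-1080 fibrosarcoma cells was assessed by CellTiter-Glo after 48 h at 37 °C with titrated compound; concentration-effect curves were classified by fit quality and response size.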
uPA generation: qHTS for Inhibitors of Cell Surface uPA Generation; cell surface uPA generation assay, qHTS; Potency, µM (top dose mostly 38.3 µM), for the others: top-dose activity change, negative = inhibition, hits mostly inhibitors; 0.31% of 330,000 active; active = well fitted inhibition curve with a large enough effect; inconclusive = small, poorly fitted or top-dose-only effect; inactive = no such curve, though single readings can be large or run the other way; tested in mouse RAW 264.7 cells; note: potency is the fitted concentration of half-maximal effect; nearly all actives have a fitted effect of over 55% in size
Numbers without * were called inactive; ? = inconclusive; . = no result given; [ ] = another dose, or the depositor's remark. Unless noted, calls come from the whole dose curve; as a rule, active = well fitted curve in the direction sought with a large enough effect; inconclusive = small, poorly fitted or top-dose-only effect, or another doubt; inactive = no such curve, though single readings can be large; an effect the other way counts as inactive or inconclusive. Unless noted, % is set by controls: 0 for no effect and ±100 for the full control effect.

SMILES	TDP1 cell noCPT	IL1B secr inh	TDP1 cell CPT	HT1080-NT tox	HT1080 IDH1KD tx	uPA generation
NC(Cc1ccc(C(F)(F)F)cc1)c1csc(Nc2cc(Oc3ccccc3)ncn2)n1 (stereo not drawn)	?	-88.9*	?	?	?	.
CCC(c1nnnn1CCOC)N(Cc1ccc(C)cc1)Cc1cc2cc(OC)ccc2[nH]c1=O (stereo not drawn)	7.31µM*	-26.6	?	-2.3%	-2.9%	-2.5%
c1ccc(CCNc2ncnc3c2cnn3-c2ccccc2)cc1	?	?	?	0.0%	-5.4%	4.7%
CC(C)[C@@H](C)/C=C/[C@@H](C)[C@H]1CC[C@H]2/C(=C/C=C3\C[C@@H](O)CC[C@@H]3C)CCC[C@]12C	16.8µM*	.	?	.	.	.
CC(=O)c1ccc(NC(=S)NCc2ccc(Cl)cc2Cl)cc1	23.1µM*	-15.6	?	-0.3%	0.0%	-23.5%
Fc1ccc(Nc2c3c(nc4ccccc24)CCC3)cc1	10.3µM*	-95.6*	5.17µM*	16.4µM*	?	-5.7%
COc1ccccc1CNC(=O)Cn1c(=O)oc2cc(S(=O)(=O)N3CCC(C)CC3)ccc21	2.91µM*	.	5.17µM*	.	.	.
COc1ccc(Cl)cc1NC(=O)Nc1ccc(C(=O)N2CCOCC2)cc1	-26.3%	-63.0*	-24.3%	6.4%	9.0%	8.6%
CCOc1ccc(N(CC(=O)NCc2ccc(OC)cc2)S(C)(=O)=O)cc1	-23.8%	-9.0	?	12.9%	6.9%	2.3%
CCOC(=O)c1nnn(-c2nonc2-n2cccc2)c1CCl	6.51µM*	-116.5*	4.61µM*	?	?	-7.1%
CC(=O)N1CCN(S(=O)(=O)c2cccc(C(=O)NNC(=O)c3ccc(Br)cc3)c2)CC1	2.8%	1.2	-0.1%	5.9%	7.8%	3.7%
NC(=O)c1nsc(C(=O)N(Cc2cccnc2)C(C(=O)NCc2ccc(F)cc2)c2ccc(O)cc2)c1N (stereo not drawn)	-21.4%	-14.2	2.4%	-15.1%	-0.5%	-1.2%
CC(C)Cn1c(=O)c(CCC(=O)Nc2ccc(N3CCOCC3)cc2)nc2cc(Cl)ccc21	-12.7%	-3.7	-21.4%	10.1%	-0.3%	19.8%
COc1ccc(C2=NN(C(=O)CSc3nc4ccccc4s3)C(c3ccc(F)cc3)C2)cc1 (stereo not drawn)	?	-6.2	20.6µM*	-5.8%	-4.6%	-5.7%
CSc1nc(COC(=O)NC(C)C)c(COC(=O)NC(C)C)n1Cc1ccccc1	13µM*	10.3	9.2µM*	17.8%	5.1%	.
O=C(c1ccc2c(=O)n(CCc3ccccc3)c(=O)[nH]c2c1)N1CCN(c2ccc(F)cc2)CC1	13µM*	-7.8	11.6µM*	-9.4%	-15.3%	-0.6%
Oc1ccc(C=NNc2ccccn2)c(O)c1	2.91µM*	20.0	4.11µM*	-26.7%	?	-10.8%
CC(CNC(=O)c1cc(COc2ccc3ncccc3c2)on1)c1ccccc1 (stereo not drawn)	11.6µM*	-5.2	16.4µM*	?	?	?
CC1=C(C(=O)Nc2cccnc2)C(c2ccccc2)n2nc(SCc3ccccc3)nc2N1 (stereo not drawn)	-22.9%	.	-24.3%	.	.	.
CC1(C)C(=O)N(CC(=O)Nc2ccc(Br)cc2F)c2ccccc21	-25.7%	.	-29.3%	.	.	.
CCNc1ncc2nc(-c3cccc(C#N)c3)c(=O)n(CCC#N)c2n1	0.5%	.	-0.6%	.	.	.
O=C(NCc1cccc(Br)c1)C1CC(c2cc(C(F)(F)F)cc(C(F)(F)F)c2)=NO1 (stereo not drawn)	-7.4%	17.5	-33.0%	10.8%	13.7%	17.2%
Cc1nc(CN2CCN(C(=O)c3ccc(C(C)(C)C)cc3)CC2)cs1	10.3µM*	?	?	-5.0%	-3.7%	0.9%
COc1ccc(NC(=O)CN2C(=O)CCn3nc(-c4cccn4C)cc32)cc1	8.5%	.	2.2%	.	.	.
CC(NC(=O)CSc1nc(-c2cccc(Cl)c2)nc2cc(=O)[nH]n12)c1nc2ccccc2n1C (stereo not drawn)	-14.7%	.	-9.6%	.	.	.
SMILES	TDP1 cell noCPT	IL1B secr inh	TDP1 cell CPT	HT1080-NT tox	HT1080 IDH1KD tx	uPA generation
c1cncc(CSc2ccc(-c3cccs3)nn2)c1	?	-60.5*	-28.8%	-25.7%	?	-7.2%
CCOc1ccccc1N(C)C(=O)C1CCCN(c2ncnc3onc(-c4ccc(F)cc4)c23)C1 (stereo not drawn)	8.2µM*	.	11.6µM*	.	.	.
O=C1NC(=O)C2C1C(c1cccs1)NN2Cc1ccccc1 (stereo not drawn)	29.1µM*	-9.2	29.1µM*	-10.8%	-1.2%	-0.7%
Cc1ccc(S(=O)(=O)N2CCN(Cc3ccccc3)CC2)s1	-19.7%	0.0	-16.8%	-6.3%	-0.3%	-8.9%
COc1ccc(N2CCN(C(=O)C3CCN(C(=O)c4cccc(Cl)c4)CC3)CC2)cc1	?	10.0	?	19.5%	5.7%	-2.3%
C[C@H]1CN([C@@H](C)CO)S(=O)(=O)c2ccc(C#CC3CC3)cc2O[C@H]1CN(C)C(=O)c1cccnc1	-22.4%	-0.6	-0.1%	-13.5%	-5.1%	.
Cc1ccccc1CN1[C@@H]2c3ccccc3C[C@@H]2OCCS1(=O)=O	15.8µM*	8.9	?	?	1.1%	-2.5%
Cc1cc(/C=N/NC(=O)c2cccc([N+](=O)[O-])c2)c(C)n1-c1ccccc1	?	-79.7*	?	-7.6%	-16.9%	-5.9%
CCOC(=O)c1ccc(OCCN2C[C@H](O)[C@@H](O)[C@H](O)[C@H]2CO)cc1	?	.	-2.8%	.	.	.
CSc1nc(N(CCO)CCO)c2sc3nc(-c4ccco4)c4c(c3c2n1)CCC4	11.6µM*	-18.3	16.4µM*	?	-24.1%	-2.7%
O=C(NCc1ccc(Cl)cc1)c1cc(-c2ccco2)on1	-24.5%	-4.6	5.6%	-0.1%	2.1%	1.0%
O=C(c1csnn1)N1CCC2(CC1)CCN(c1ccccn1)CC2	?	.	-11.3%	.	.	.
COC(=O)c1ccc(-c2noc(CN(Cc3nccn3C)C(C)C)n2)cc1	?	20.2	13µM*	5.2%	-4.5%	0.6%
COc1cccc(-c2nc(CS(=O)(=O)CC(=O)Nc3c(C)cccc3C)c(C)o2)c1	?	-5.7	?	-14.3%	-8.8%	-3.8%
O=C(CN1CCOCC1)Nc1cc(C(F)(F)F)ccc1Cl	-21.5%	-3.7	-23.3%	-9.7%	8.7%	1.8%
Nc1ncc(-c2ccccc2)c(-c2ccc(OCc3ccccc3)cc2O)n1	?	-103.2*	?	?	?	-1.1%
COc1cccc(-c2cc(=O)c3ccc(OC)cc3o2)c1	-27.2%	.	?	.	.	.

Screening results from PubChem BioAssay.
